This is an account of results in PubChem BioAssay (EPA / NIEHS).

Read-out in experiment [1]: Cytochrome P450 2C19 (Homo sapiens) (UniProt P33261)
The experiment in a line: CLD_CYP2C19_48hr: CellzDirect (CLD) Gene Expression Assay for xenobiotic metabolism (CYP2C19) at 48 hours (AID 2283700).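 Further: fitted upward so actives raise CYP2C19 mRNA above the 0.2% DMSO vehicle.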 The method in brief:
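Primary human hepatocytes (two donor preparations) dosed daily for two days, harvested at 48 h; CYP2C19 mRNA induction measured by qNPA chemiluminescence. Gain-of-signal fitted relative to 0.2% DMSO vehicle as baseline.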

The nature of experiment [2]: CLD_ACTIN_48hr: CellzDirect (CLD) Gene Expression Assay for Baseline Control (Actin) at 48 hours (AID 2283702). The method in brief: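 Primary human hepatocytes (two donor preparations) dosed daily for two days with ToxCast chemicals at multiple concentrations versus 0.2% DMSO vehicle; harvested at 48 h. Actin mRNA measured as a background control by quantitative nuclease protection assay with chemiluminescence.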

Read-out in experiment [3]: xenobiotic metabolism (CYP1A2), CYP1A2 (gene 1544)
The experiment in a line: CLD_CYP1A2_48hr: CellzDirect (CLD) Gene Expression Assay for xenobiotic metabolism (CYP1A2) at 48 hours (AID 2283703). The method in brief: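 Primary human hepatocytes from two donor preparations were dosed daily for two days at multiple concentrations in 0.2% DMSO vehicle. CYP1A2 mRNA was measured at 48 hours by chemiluminescent quantitative nuclease protection assay, with gain of signal fitted versus DMSO and cytotoxicity annotated from morphology.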

Read-out in experiment [4]: glucuronosyltransferase (UGT1A1), UGT1A1 (gene 54658)
The experiment in a line: CLD_UGT1A1_48hr: CellzDirect (CLD) Gene Expression Assay for glucuronosyltransferase (UGT1A1) at 48 hours (AID 2283709).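 Further: actives increase expression relative to DMSO so potency refers to induction.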 A digest of the protocol: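 Human primary hepatocytes dosed daily for two days (0.2% DMSO vehicle), harvested at 48 h. UGT1A1 mRNA induction measured by quantitative nuclease protection assay with chemiluminescence; gain of signal versus DMSO; cytotoxicity flagged from morphology.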

Read-out in experiment [5]: sulfotransferase (SULT2A), SULT2A1 (gene 6822)
The experiment is described as follows: CLD_SULT2A_48hr: CellzDirect (CLD) Gene Expression Assay for sulfotransferase (SULT2A) at 48 hours (AID 2283710).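 Further: hits raise SULT2A1 transcript above the 0.2% DMSO vehicle baseline.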 A digest of the protocol:
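Primary human hepatocytes (two donor preparations) dosed daily for two days with chemicals at multiple concentrations, vehicle 0.2% DMSO; SULT2A1 mRNA induction at 48 h by quantitative nuclease protection assay, chemiluminescent read-out, fitted for gain of signal versus DMSO.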

Read-out in experiment [6]: HMG-CoA synthase (HMGCS2), HMGCS2 (gene 3158)
The experiment in a line: CLD_HMGCS2_48hr: CellzDirect (CLD) Gene Expression Assay for HMG-CoA synthase (HMGCS2) at 48 hours (AID 2283711). The method in brief:
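Primary human hepatocytes from two donors dosed daily for two days, 0.2% DMSO vehicle. HMGCS2 mRNA measured 48 h after dosing by quantitative nuclease protection assay with chemiluminescent read-out; induction fitted relative to DMSO, cytotoxicity flagged by microscopy.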

Experiment [7] can be described thus: STM_H9_OrnithineISnorm_perc: Stemina devTOX quickPredict H9 human embryonic stem cell (hESC)-based Assay for Ornithine (ORN) Metabolite Biomarker, Normalized (AID 2283712; active means hit-call score of the fitted dose curve at least 0.9, where 1 is the maximum; inactive means score below 0.9;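 further: ornithine released into spent medium during last day measured by mass spectrometry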). The method in brief:
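Cells: undifferentiated H9 hESC. Dosing: 72 h, media replaced every 24 h. Sample: final 24-h conditioned media, 40% acetonitrile. Read: UPLC-HRMS ornithine area vs 13C standard, % DMSO control.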

Experiment [8] can be described thus: STM_H9_CystineISnorm_perc: Stemina devTOX quickPredict H9 human embryonic stem cell (hESC)-based Assay for Cystine (CYSS) Metabolite Biomarker, Normalized (AID 2283713; active means hit-call score of the fitted dose curve at least 0.9, where 1 is the maximum; inactive means score below 0.9). The method in brief:
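Secreted cystine was measured by UPLC-HRMS in H9 hESC medium after 72h compound exposure with 24-hourly replenishment. Values are standard-normalized areas relative to 0.1% DMSO.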

The nature of experiment [9]: STM_H9_OrnCyssISnorm_ratio: Stemina devTOX quickPredict H9 human embryonic stem cell (hESC)-based Assay for Ornithine (ORN):Cystine (CYSS) Ratio (AID 2283714). The method in brief: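 Undifferentiated H9 hESCs exposed 72 h, media and compound replaced every 24 h; final 24-h conditioned media deproteinized and analysed by UPLC-HRMS against C13 spike-ins. Value is the internal-standard-normalized ORN/CYSS ratio versus 0.1% DMSO.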

A short description of experiment [10]: CEETOX_H295R_MTT_cell_viability: Viability Assessment in the CeeTox HT-H295R MTT Assay (AID 2283718; active means hit-call score of the fitted dose curve at least 0.9, where 1 is the maximum; inactive means score below 0.9;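 on AC50: curve fitted both ways so AC50 may mark viability loss or gain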). The method in brief: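 Human H295R adrenal cells, prestimulated 48 h with 10 uM forskolin, were exposed 48 h to chemicals in 0.1% DMSO. Viability was measured in the same wells by MTT (0.5 mg/ml, 4 h, 37 C), absorbance 570/650 nm, as percent of controls.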

Experiment [11] in a line: Tanguay_ZF_120hpf_ActivityScore_legacy: (Legacy) Oregon State University Tanguay Lab 120 Hour Post-fertilization zebrafish Assay Score for Activity (AID 2283742).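 On AC50: dechorionated Tropical 5D wild-type zebrafish embryos held singly per well; static exposure from 6 hpf until 120 hpf at 28 °C.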 The method in brief:
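Dechorionated Tropical 5D embryos, one per well from 6 hpf, statically exposed to 120 hpf at 28 °C in 0.64% DMSO. Mortality and malformations scored binary by brightfield microscopy; activity score combines 18 endpoints, fitted positively versus DMSO.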

Read-out in experiment [12]: organic anion transporter (SLCO1B1), SLCO1B1 (gene 10599)
The experiment in a line: CLD_SLCO1B1_48hr: CellzDirect (CLD) Gene Expression Assay for organic anion transporter (SLCO1B1) at 48 hours (AID 2283707). A digest of the protocol:
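Primary human hepatocytes from two donor preparations dosed daily for two days with multiple concentrations, 0.2% DMSO vehicle. SLCO1B1 mRNA at 48 h by quantitative nuclease protection assay, chemiluminescence; gain-of-signal fitted versus DMSO.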

Read-out in experiment [13]: xenobiotic metabolism (CYP1A1), CYP1A1 (gene 1543)
The experiment in a line: CLD_CYP1A1_48hr: CellzDirect (CLD) Gene Expression Assay for xenobiotic metabolism (CYP1A1) at 48 hours (AID 2283705). The method in brief:
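Primary human hepatocytes from two donors dosed daily for two days at multiple concentrations, 0.2% DMSO vehicle; CYP1A1 mRNA induction at 48 h by qNPA chemiluminescence. Cytotoxicity noted by phase-contrast morphology.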

A short description of experiment [14]: ArunA_CellTiter_hNC: Viability Assessment in the ArunA Biomedical's Oris Neural Crest (hNC) Cell Migration Assay (AID 2283752). A digest of the protocol:
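Viability of embryonic neural crest stem cells from the H9 line is scored 72 h after dosing, with DMSO as negative control and baseline. A drop in CellTiter Aqueous One signal indicates cytotoxicity.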

A short description of experiment [15]: ArunA_CellTiter_hNP: Viability Assessment in the ArunA Biomedical's Oris Neural Crest (hNC) Cell Migration Assay (AID 2283753). A digest of the protocol:
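H9-derived hNP1 neuroprogenitors, 60,000/well on Matrigel, cultured 16 h, then 72 h chemical exposure in test medium. Cell titer via CellTiter Aqueous One; positive-direction fit vs DMSO.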

Experiment [16] in a line: ArunA_Migration_hNP: ArunA Biomedical's Oris Neuroprogenitor (hNP) Cell Migration Assay (AID 2283754). A digest of the protocol:
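Human H9-derived hNP1 neuroprogenitors on Matrigel with LIF/bFGF, plated around seeding stoppers for 16 h at 37C; stoppers removed at start of 72 h chemical exposure. Calcein-AM staining, fluorescence 494/517 nm in detection zone; loss-of-signal vs DMSO; cytochalasin D control.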

The nature of experiment [17]: ArunA_Migration_hNC: ArunA Biomedical's Oris Neural Crest (hNC) Cell Migration Assay (AID 2283755). The method in brief:
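Human H9-derived neural crest stem cells, 60,000/well on Matrigel, 16 h at 37C, then 72 h chemical exposure after seeding-stopper removal. Migration into detection zone read as calcein-AM fluorescence (ex494/em517), relative to DMSO.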

Experiment [18] in a line: ArunA_NOG_NucleusCount: ArunA Biomedical's Neurite Outgrowth (NOG) Assay for Nucleus Count (AID 2283756). The method in brief:
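Human H9-derived differentiated neurons were exposed for 48 h right after seeding. Hoechst-stained nuclei gated by size and intensity were counted by automated high-content imaging as viable neurons. Loss of signal vs DMSO.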

Values joined by “and” are separate entries in the source; they are usually repeats but may differ in a detail not shown here. Equal values may be shown once. Inconclusive results are not listed. A structure can be active in one record and inactive in another. Active and inactive are the calls of the source. How the source made its calls, unless noted: active means hit-call score of the fitted dose curve at least 0.9, where 1 is the maximum; inconclusive means response in the unintended direction; inactive means score below 0.9.

Sequence of Cytochrome P450 2C19 (Homo sapiens) (P33261 whole entry, looked up): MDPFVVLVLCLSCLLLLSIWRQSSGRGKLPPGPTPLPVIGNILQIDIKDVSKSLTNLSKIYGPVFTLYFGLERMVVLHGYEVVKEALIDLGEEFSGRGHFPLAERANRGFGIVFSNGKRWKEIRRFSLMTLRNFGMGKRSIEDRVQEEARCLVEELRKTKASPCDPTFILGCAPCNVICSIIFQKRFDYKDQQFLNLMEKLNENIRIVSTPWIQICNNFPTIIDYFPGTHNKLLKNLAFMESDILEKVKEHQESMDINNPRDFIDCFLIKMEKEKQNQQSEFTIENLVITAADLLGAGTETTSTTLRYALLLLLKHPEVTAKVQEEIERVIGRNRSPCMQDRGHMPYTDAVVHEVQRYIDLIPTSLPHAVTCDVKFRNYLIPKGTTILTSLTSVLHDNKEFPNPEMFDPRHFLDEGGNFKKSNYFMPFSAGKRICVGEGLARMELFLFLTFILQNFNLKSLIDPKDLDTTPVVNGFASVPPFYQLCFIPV

Regarding `CCON=C(CC)C1=C(O)CC(c2c(C)cc(C)cc2C)CC1=O` (stereo not given), the call in [1], in experiment [2], in experiment [3], in experiment [4], in [5] and in [6] was inactive. Besides, the outcome in experiment [7], in experiment [8], in experiment [9], in experiment [10] and in [11] was inactive.

For the molecule `COP(N)(=O)SC` (stereo not given), the call in experiment [1], in experiment [2], in [3], in experiment [12], in experiment [4] and in [5] was inactive. Besides, the outcome in experiment [6] and in experiment [11] was inactive.

Consider `CCCCNC(=O)n1c(NC(=O)OC)nc2ccccc21`, for which the result in experiment [1], in [4] and in experiment [11] was inactive. The AC50 in experiment [3] was 6.67 µM (active); in experiment [13], 33.1 µM (active); in experiment [7] it was 6.13 µM (active); in [8] it was 8.39 µM (active); in experiment [9], 6.59 µM (active); in experiment [10] it was 0.015 µM (active).

Regarding `CCCCOC(=O)c1ccccc1C(=O)OCCCC`, the call in [1], in experiment [2], in experiment [13], in [12], in [4] and in experiment [5] was inactive. In addition, the outcome in experiment [6], in [10] and in [11] was inactive. Further, the AC50 was 10.6 µM (active) and 11.1 µM (active) in [3]; 76.3 µM (active) in [7]; 50 µM (active) in [8]; 56 µM (active) in [9].

With `COC(=O)C(C)Oc1ccc(Oc2ccc(Cl)cc2Cl)cc1` (stereo not given), the molecule was called inactive in experiment [1], in experiment [2], in [3], in [13], in experiment [12] and in experiment [4]. In addition, the call in experiment [5], in experiment [6] and in experiment [11] was inactive. The AC50 is 20 µM (active) and 12.1 µM (active) in [3]; 20 µM (active) in experiment [4]; 35.6 µM (active) in [6].

Consider `CC(C)(C)c1ccc(CSc2cnn(C(C)(C)C)c(=O)c2Cl)cc1`, for which the result in [1], in [2], in experiment [3], in [13], in experiment [12] and in experiment [4] was inactive. Further, the molecule was classed as inactive in experiment [5], in [6], in experiment [14], in [15] and in experiment [18]. For the same molecule, the AC50 was 0.0663 µM (active) in experiment [7]; 0.171 µM (active) in experiment [8]; 0.091 µM (active) in experiment [9]; 40.3 µM (active) in experiment [11]; 0.0196 µM (active) in experiment [16]; 0.0516 µM (active) in experiment [17].

Take `COc1cnc(OC)n2nc(NS(=O)(=O)c3c(OCC(F)F)cccc3C(F)(F)F)nc12`: the molecule was classed as inactive in [1], in experiment [2], in experiment [3], in [13], in [12] and in [4]. Also, the molecule was called inactive in experiment [5] and in experiment [11].

Take `Cc1cc(Cl)ccc1OCC(=O)O`: the call in experiment [1], in experiment [2], in experiment [3], in experiment [4], in [6] and in experiment [10] was inactive. In addition, the outcome in [11] was inactive.
